Experimental data: PubChem BioAssay (NCATS)
Inconclusive results are not listed. Entries that show only a call come without a potency. Activity calls are given as the source filed them. Calls come from the whole dose curve; as a rule, active = well fitted inhibition curve with a large enough effect; inconclusive = small, poorly fitted or top-dose-only effect; inactive = flat fitted curve, though single readings scatter.

How the values were obtained:
Test in all cases: qHTS profiling for inhibitors of Plasmodium falciparum proliferation (AID 504749); note: nearly all actives have a fitted effect of over 60% in size
Details in all cases: P. falciparum in erythrocytes, SYBR Green DNA, 72 h; series mostly up to 28.7 µM
CP217 = test system: CP217
How it was run: (§1)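 Quantitative HTS: compounds pinned into medium, infected erythrocytes added (0.3% parasitemia, 2.5% hematocrit), 72 h culture at 37 C under 5% CO2. Saponin/Triton lysis with SYBR Green I, overnight RT, then fluorescence read.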

CP237 = test system: CP237
How it was run: as §1

CP238 = test system: CP238
How it was run: as §1

CP247 = test system: CP247
How it was run: as §1

CP250 = test system: CP250
How it was run: as §1

CP252 = test system: CP252
How it was run: as §1

CP256 = test system: CP256
How it was run: as §1

CP260 = test system: CP260
How it was run: as §1

CP262 = test system: CP262
How it was run: as §1

CP265 = test system: CP265
How it was run: as §1

CP266 = test system: CP266
How it was run: as §1

CP268 = test system: CP268
How it was run: as §1

CP269 = test system: CP269
How it was run: as §1

CP286 = test system: CP286
How it was run: as §1

CP291 = test system: CP291
How it was run: as §1

CP297 = test system: CP297
How it was run: as §1

CP305 = test system: CP305
How it was run: as §1

CP315 = test system: CP315
How it was run: as §1

CP325 = test system: CP325
How it was run: as §1

CP329 = test system: CP329
How it was run: as §1
Potency is the fitted concentration of half-maximal effect.

Structure (SMILES) | Potency (CP217) | Potency (CP237) | Potency (CP238) | Potency (CP247) | Potency (CP250) | Potency (CP252) | Potency (CP256) | Potency (CP260) | Potency (CP262) | Potency (CP265) | Potency (CP266) | Potency (CP268) | Potency (CP269) | Potency (CP286) | Potency (CP291) | Potency (CP297) | Potency (CP305) | Potency (CP315) | Potency (CP325) | Potency (CP329)
CN1CCN(C(=O)O[C@H]2c3nccnc3C(=O)N2c2ccc(Cl)cn2)CC1 | inactive | inactive | inactive | inactive | inactive | inactive | inactive | inactive | inactive | inactive | inactive | inactive | inactive | inactive | inactive | inactive | inactive | inactive | inactive | inactive
CC(C)CC(N(C)C)C1(c2ccc(Cl)cc2)CCC1 (centres undefined) | inactive | inactive | inactive | inactive | inactive | inactive | inactive | inactive | inactive | inactive | inactive | inactive | inactive | inactive | inactive | inactive | inactive | inactive | inactive | inactive
CCCC(C)(COC(N)=O)COC(=O)NC(C)C (centres undefined) | inactive | inactive | inactive | inactive | inactive | inactive | inactive | inactive | inactive | inactive | inactive | inactive | inactive | inactive | inactive | inactive | inactive | inactive | inactive | inactive
NN=C(N)N | inactive | inactive | inactive | inactive | inactive | inactive | inactive | inactive | inactive | inactive | inactive | inactive | inactive | inactive | inactive | inactive | inactive | inactive | inactive | inactive
C#CCOC(C(=O)OCCN(C)C)(c1ccccc1)c1ccccc1 | inactive | inactive | inactive | inactive | inactive | inactive | inactive | inactive | inactive | inactive | inactive | inactive | inactive | inactive | inactive | inactive | inactive | inactive | inactive | inactive
CCN(C(C)=O)c1cccc(-c2ccnc3c(C#N)cnn23)c1 | inactive | inactive | inactive | inactive | inactive | inactive | inactive | inactive | inactive | inactive | inactive | inactive | inactive | inactive | inactive | – | inactive | inactive | inactive | inactive
CC[C@@H](CO)NC(=O)[C@@H]1C=C2c3cccc4[nH]cc(c34)C[C@H]2N(C)C1 | inactive | inactive | inactive | inactive | inactive | inactive | inactive | inactive | inactive | inactive | inactive | inactive | inactive | inactive | inactive | inactive | inactive | inactive | inactive | inactive
CC(C)(N)Cc1ccc(Cl)cc1 | inactive | 8.91 µM (active) | inactive | inactive | inactive | inactive | inactive | inactive | inactive | – | inactive | – | inactive | inactive | inactive | – | – | inactive | inactive | –
Cc1cccc(C)c1NC1=NCCCS1 | – | 7.08 µM (active) | – | inactive | inactive | – | – | – | – | – | inactive | – | – | – | – | – | – | inactive | – | –
c1ccc(C2CC2)c(OCC2=NCCN2)c1 | inactive | – | inactive | – | inactive | inactive | inactive | inactive | – | inactive | inactive | inactive | inactive | inactive | inactive | inactive | inactive | inactive | inactive | inactive
O=c1[nH]c2ccccc2n1C1CCN(CCCC(c2ccc(F)cc2)c2ccc(F)cc2)CC1 | inactive | 7.94 µM (active) | inactive | inactive | inactive | inactive | – | 12.6 µM (active) | inactive | inactive | inactive | inactive | – | 11.2 µM (active) | inactive | – | inactive | – | – | inactive
CC(CCc1ccccc1)NC(C)C(O)c1ccc(O)cc1 (centres undefined) | inactive | 5.62 µM (active) | – | – | inactive | inactive | inactive | – | inactive | – | inactive | – | – | – | – | – | – | inactive | – | –
CC(C)(C)NCC(O)c1cc(Cl)c(N)c(Cl)c1 (centres undefined) | inactive | 7.94 µM (active) | – | inactive | inactive | – | inactive | – | – | – | inactive | inactive | – | inactive | – | – | – | inactive | inactive | inactive
Oc1ccc(Cl)cc1Cc1ccccc1 | – | – | inactive | – | inactive | – | – | – | inactive | – | inactive | – | – | inactive | – | – | – | inactive | inactive | inactive
C[C@]12C/C(=C/O)C(=O)C[C@@H]1CC[C@@H]1[C@@H]2CC[C@@]2(C)[C@H]1CC[C@]2(C)O | inactive | inactive | inactive | – | inactive | inactive | inactive | inactive | inactive | inactive | inactive | inactive | inactive | inactive | – | inactive | inactive | inactive | inactive | inactive
c1ccc2c(c1)Nc1ccccc1S2 | – | – | inactive | 10 µM (active) | 4.47 µM (active) | – | – | 10 µM (active) | – | inactive | inactive | – | – | – | – | – | – | – | – | –
COc1ccc(C(=O)c2c(C)n(CCN3CCOCC3)c3ccccc23)cc1 | inactive | inactive | inactive | inactive | – | inactive | inactive | inactive | inactive | inactive | – | inactive | inactive | inactive | inactive | inactive | inactive | inactive | inactive | inactive
Fc1ccc(C(OCCN2CCN(CCCc3ccccc3)CC2)c2ccc(F)cc2)cc1 | 8.91 µM (active) | 10 µM (active) | 12.6 µM (active) | 10 µM (active) | – | 11.2 µM (active) | – | 10 µM (active) | inactive | – | – | – | 15.1 µM (active) | 11.2 µM (active) | 10.7 µM (active) | – | 10.7 µM (active) | – | 15.1 µM (active) | –

Structure (SMILES) | Potency (CP217) | Potency (CP237) | Potency (CP238) | Potency (CP247) | Potency (CP250) | Potency (CP252) | Potency (CP256) | Potency (CP260) | Potency (CP262) | Potency (CP265) | Potency (CP266) | Potency (CP268) | Potency (CP269) | Potency (CP286) | Potency (CP291) | Potency (CP297) | Potency (CP305) | Potency (CP315) | Potency (CP325) | Potency (CP329)
O=C(O)c1ccc2[nH]cc(CCCCN3CC=C(c4ccccc4)CC3)c2c1 | inactive | inactive | inactive | – | inactive | inactive | inactive | inactive | inactive | inactive | inactive | inactive | inactive | inactive | inactive | – | inactive | inactive | inactive | inactive
CCC(COC(=O)c1cc(OC)c(OC)c(OC)c1)(c1ccccc1)N(C)C (centres undefined) | inactive | – | inactive | inactive | inactive | inactive | inactive | inactive | inactive | inactive | inactive | inactive | inactive | inactive | inactive | inactive | inactive | inactive | inactive | inactive
CC(C)=CC1C(C(=O)OCc2cccc(Oc3ccccc3)c2)C1(C)C (centres undefined) | inactive | inactive | inactive | inactive | inactive | inactive | inactive | – | inactive | inactive | inactive | inactive | inactive | – | inactive | inactive | inactive | inactive | inactive | inactive
CCN(CC)CCOC(=O)C(O)(c1ccccc1)c1ccccc1 | inactive | inactive | inactive | inactive | inactive | inactive | – | inactive | inactive | inactive | inactive | inactive | inactive | inactive | inactive | – | inactive | inactive | inactive | inactive
Cc1ccc(S(=O)(=O)N[C@@H](CCCCN)C(=O)CCl)cc1 | – | – | – | 5.62 µM (active) | 7.94 µM (active) | – | 7.94 µM (active) | – | – | – | inactive | inactive | inactive | – | – | inactive | – | inactive | – | –
c1ccc2c(c1)OCC(C1=NCCN1)O2 (centres undefined) | inactive | – | inactive | – | inactive | inactive | inactive | – | inactive | inactive | inactive | inactive | inactive | inactive | inactive | inactive | inactive | inactive | inactive | inactive
CC1NCCOC1c1ccccc1 (centres undefined) | inactive | – | inactive | inactive | inactive | inactive | inactive | inactive | inactive | inactive | inactive | inactive | inactive | inactive | inactive | inactive | inactive | inactive | inactive | inactive
CC(C)NCC(O)c1ccccc1Cl (centres undefined) | 10 µM (active) | 5.01 µM (active) | – | – | – | – | – | 11.2 µM (active) | – | – | inactive | – | – | 10 µM (active) | – | 15.1 µM (active) | – | inactive | – | inactive
N[C@@H](Cc1ccc(N(CCCl)CCCl)cc1)C(=O)O | – | – | – | – | – | – | inactive | – | inactive | – | inactive | inactive | – | – | inactive | inactive | inactive | inactive | inactive | inactive
N#CC(C#N)=Cc1ccc(O)c(O)c1 | inactive | inactive | inactive | inactive | – | inactive | – | inactive | inactive | inactive | inactive | inactive | inactive | inactive | inactive | – | inactive | inactive | inactive | inactive
FC(F)(F)c1cccc(C2=CCN(CCc3ccc4ccccc4c3)CC2)c1 | inactive | inactive | inactive | inactive | inactive | inactive | – | inactive | inactive | inactive | inactive | – | inactive | inactive | inactive | inactive | inactive | inactive | inactive | inactive
Cc1ccc(-c2nc3ccc(C)cn3c2CC(=O)N(C)C)cc1 | inactive | inactive | inactive | inactive | inactive | inactive | – | inactive | inactive | inactive | inactive | inactive | inactive | inactive | inactive | – | inactive | inactive | inactive | inactive
CCN(CC)CCN1C(=O)CN=C(c2ccccc2F)c2cc(Cl)ccc21 | inactive | – | – | inactive | inactive | inactive | inactive | inactive | inactive | – | inactive | inactive | inactive | inactive | – | inactive | inactive | inactive | inactive | –
O=C1NCN(c2ccccc2)C12CCN(CC1COc3ccccc3O1)CC2 (centres undefined) | inactive | – | inactive | inactive | inactive | inactive | inactive | – | inactive | inactive | inactive | inactive | inactive | inactive | inactive | inactive | inactive | inactive | inactive | inactive
CCC1(C2=NCCN2)Cc2ccccc2O1 (centres undefined) | – | 10 µM (active) | – | – | – | – | – | – | inactive | – | – | – | – | – | – | 9.53 µM (active) | – | – | – | –
Clc1cccc(N2CCNCC2)c1 | inactive | – | inactive | inactive | inactive | inactive | inactive | inactive | inactive | inactive | inactive | inactive | inactive | inactive | inactive | – | inactive | inactive | inactive | inactive
Oc1cc(Cl)ccc1Oc1ccc(Cl)cc1Cl | 7.94 µM (active) | 7.08 µM (active) | 10 µM (active) | – | – | 7.94 µM (active) | – | 11.2 µM (active) | – | – | inactive | – | 12 µM (active) | 12.6 µM (active) | – | 15.1 µM (active) | inactive | – | – | –
